Source: PubChem
Shiga inhibitor: A qHTS for Small Molecule Inhibitors of Shiga Toxin. Vero cells, Shiga toxin protein synthesis inhibition reporter. inhibition, % at 38.7 µM. 290,000 tested, 9.2% active. AID 2315, 2010; in the data active = inhibition mostly above about 28%, no sharp cut-off; inactive = mostly below about 43%; also: 0% is about no effect
HCV inhibitor: qHTS Assay for Inhibitors of Hepatitis C Virus (HCV). Huh7.5.1 HCVcc-Cre infection, luciferase reporter, 44 h. Potency, µM (doses to about 41.8 µM), for inactives: at the top dose activity change, negative = inhibition, actives largely listed as inhibitors. 340,000 tested, 3.4% active. AID 651820, 2012; active = well fitted inhibition curve with a large enough effect; inconclusive = small, poorly fitted or top-dose-only effect, or another doubt; inactive = no such curve, though single readings can be large or run the other way; also: potency is read from the fitted curve at half-maximal effect; % is scaled to controls: 0 for no effect and ±100 for the full control effect
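Cells seeded at 1,000/well and cultured 4 h, then compounds added followed by HCVcc-Cre virus (~0.5 moi). After 44 h further culture, luciferase substrate was added, plates held 15 min at room temperature, and luminescence read for 15 sec.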
CHX counter: Cycloheximide Counterscreen for Small Molecule Inhibitors of Shiga Toxin; AID 2314, 2010; 300,000 tested, 12% active; max response, %; cell reporter, cycloheximide protein synthesis inhibition counterscreen; in the data active = max response mostly above about 13%, no sharp cut-off; inactive = mostly below about 14%; also: read at 38.3 µM for the half of the compounds with a filed dose; 0% is about no effect
Lassa entry inh: qHTS for Inhibitors of binding or entry into cells for Lassa Virus; Lassa virus pseudotype entry inhibition, cell reporter; Potency, µM (series often up to 37.9 µM), for inactives: top-dose activity change, negative = inhibition, most hits filed as inhibitors; 300,000 tested, 1.2% active; AID 540256, 2011; calls by dose curve; tested in HEK293 cells; also: potency is read from the fitted curve at half-maximal effect; % is scaled to controls: 0 for no effect and ±100 for the full control effect; nearly all actives have a fitted effect of over 50% in size
Marburg entry inh: qHTS for inhibitors of binding or entry into cells for Marburg Virus; Marburg virus pseudotyped entry inhibition, cell reporter; Potency, µM (series often up to 37.8 µM), without a hit: top-dose activity change, negative = inhibition, actives largely listed as inhibitors; 300,000 tested, 1.8% active; calls by dose curve; tested in HEK293 cells; also: potency is read from the fitted curve at half-maximal effect; % is scaled to controls: 0 for no effect and ±100 for the full control effect
FMDV inh: High Throughput Screening for Foot and Mouth Disease Virus Antivirals; 410,000 tested, 1.2% active; FMDV antiviral cell-based qHTS; AID 1159524, 2015; Potency, µM (titrated, usually from 57.9 µM), without a hit: at the highest dose activity change, negative = inhibition, most hits filed as inhibitors; calls by dose curve; tested in HEK293T cells; also: read-out not given here; potency is read from the fitted curve at half-maximal effect; % is scaled to controls: 0 for no effect and ±100 for the full control effect; nearly all actives have a fitted effect of over 45% in size
The depositor's hits bear a star; ? = inconclusive; / = no result shown; [ ] = another dose, or the depositor's remark. Most compounds without a hit are left out; they make up all but 13% or so of the library.

SMILES	Shiga inhibitor	HCV inhibitor	CHX counter	Lassa entry inh	Marburg entry inh	FMDV inh
COC(=O)c1ccc(/C=N\NC(=O)CC(=O)NCCc2ccccc2)cc1	8	-6%	-3	-13%	6%	-13%
COC(=O)c1nn(-c2ccc(Oc3ccccc3)cc2)c(=O)cc1O	15	-5%	9	-15%[46.1 µM]	8%[46.1 µM]	-11%
O=C(Nc1cc(Sc2ccccn2)cc([N+](=O)[O-])c1)c1cccc(F)c1	48	?	10	?	?	32µM*
CN1CCC(=NNC(=O)C(=O)Nc2ccc(F)cc2)CC1	74*	11%	38*	-2%	18%[46.1 µM]	43%
Cc1ccc(Cn2c(SCC(=O)N/N=C/c3ccc(C)o3)nc3ccccc32)cc1	-4	-26%	-1	27%	-23%[46.1 µM]	-19%
O=C(O)/C=C/c1ccc2ccccc2n1	5	22%	1	-3%	?	/
CCN(C(=O)CSc1nnc(-c2ccccc2Br)o1)C1CCS(=O)(=O)C1 (stereo unspecified)	8	0%	3	-17%	3%[46.1 µM]	5%
CCOc1ccc(C(=O)NC2CC(C)(C)NC(C)(C)C2)cc1	/	-8%	-2	/	/	-3%
Cc1ccc(S(=O)(=O)Oc2cccc(N3C(=O)C4CC=CCC4C3=O)c2)cc1 (stereo unspecified)	-34	2%	1	?	0%	-19%
O=c1[nH]c2ccc(S(=O)(=O)NCc3ccccn3)cc2s1	25	0%	-3	17%	?	5%
COc1cc(N(Cc2ccccc2)Cc2ccccc2)c2ncn(C(C)C)c2c1	/	11µM*	/	/	/	-20%
Oc1ccccc1C(Nc1nccs1)c1ccc2cccnc2c1O (stereo unspecified)	5	4.5µM*	0	7.3µM*	12µM*	-14%
Clc1ccccc1-c1ccc2ncnc(N3CCNCC3)c2c1	/	/	/	/	/	-1%
CC(C)(C)c1cc(C(c2cccnc2)N2CCN(CCO)CC2)cc(C(C)(C)C)c1O (stereo unspecified)	-23	10µM*	-7	?	?	/
C#CCN(C[C@H]1[C@H](OC(=O)NCCCCCC)[C@H](OC(=O)NCCCCCC)C[C@H]2C(=O)N(c3ccccc3)C(=O)[C@@H]12)S(=O)(=O)c1ccc(C)cc1	/	/	/	/	/	-22%
CC(=O)NCCNc1ncnc2ccc(-c3ccoc3)cc12	/	/	/	/	/	-14%
COc1ccc(C(O)P(=O)(OC2CCCCC2)c2ccc(N(C)C)cc2)cc1OC (stereo unspecified)	-8	18%	-5	-7%	-4%	21%
CCn1c(=NC(=O)CCS(=O)(=O)c2ccccc2)sc2cccc(OC)c21	-10	/	8	?	?	20µM*
COc1cc(O)c(C(=O)/C=C/c2ccccc2)c(OC)c1	70*	?	34*	/	/	25%
O=C(c1cccc(Cl)c1)C1CCCN(Cc2ccc(N3CCNC3=O)cc2)C1 (stereo unspecified)	19	-28%	1	-30%[46.1 µM]	?	-16%
COc1cc(C=O)c(Br)cc1OCc1ccc(C)cc1	87*	-21%	47*	6%	?	/
O=C(NC1=NCCS1)c1cc(-c2ccc(F)cc2)nc2ccccc12	10	?	17*	-9%	?	14%
CN(Cc1ccc(C#CCCO)cc1)CC1CCCN(CCc2ccc(Cl)cc2)C1 (stereo unspecified)	-5	-4%	2	/	/	-17%
O=C(NCC1COc2ccccc2O1)c1ccc(Br)s1 (stereo unspecified)	108*	-13%	23*	-26%[46.1 µM]	12%[46.1 µM]	40%
c1ccc([C@@H]2CO2)cc1	/	21%	/	/	/	-16%
SMILES	Shiga inhibitor	HCV inhibitor	CHX counter	Lassa entry inh	Marburg entry inh	FMDV inh
COc1ccc2sc(-c3ccc(SC)cc3)c(-c3ccc(O)cc3)c2c1	/	13µM*	/	/	/	-25%
Clc1ccc(NNc2ccnc3cc(Cl)ccc23)cc1	-8	-13%	2	-3%	?	9%
Cc1cc(C)cc(NC(=O)C(=O)NCCc2c[nH]c3ccccc23)c1	10	-6%	3	/	/	0%
CCN(c1ccccc1)S(=O)(=O)c1ccc2c(c1)CCCN2C(C)=O	-5	5%	4	?	9%[46.1 µM]	-3%
C=CCNC(=O)C1CC(=O)N(c2ccc(OCc3ccc(F)cc3)cc2)C1 (stereo unspecified)	72*	-6%	47*	/	/	54%
COc1ccc(CN(C)Cc2cc(=O)oc3cc(C)c(C(C)C)cc23)cc1OC	-13	?	-1	?	?	?
COC(=O)c1cc(=O)n(Cc2cccs2)c(=Nc2ccc(F)cc2)s1	-6	?	-2	/	/	?
COCCNC(=O)c1cc2c(s1)-c1ccc(Cl)cc1SC2	91*	?	44*	?	?	2%
CCCS(=O)(=O)N1CCC(C(=O)NCc2ccc(F)cc2)CC1	10	32%	-4	6%	22%	-13%
COc1ccc(CCNC(=O)c2c(O)nc3ccccn3c2=O)cc1	/	/	/	/	-14%[46.1 µM]	9%
C=CCn1c(C)cc(C(=O)COC(=O)[C@@H](NC(=O)c2ccccc2Cl)C(C)C)c1C	19*	26%	40*	?	?	?
Cn1c(Nc2ccccc2)nc2ccccc21	52	16%	25*	/	/	24%
C/C(=N\NC(=O)COc1ccccc1-c1ccccc1)c1ccccn1	-4	5µM*	-2	5.6µM*	4µM*	?
CC1SC(=Nc2ccccc2)N(S(=O)(=O)c2ccccc2)C1=O (stereo unspecified)	-11	17%	-4	4%	?	-15%
O=C(COc1ccccc1)Nc1cc(Cl)ccc1Cl	37*	2%	18*	/	/	49%
O=C(CNc1cc(S(=O)(=O)N2CCCC2)ccc1OCC(F)(F)F)Nc1cccc(C(F)(F)F)c1	-12	11µM*	3	?	?	?
O=[N+]([O-])c1ccccc1CNc1ccc(F)c(Cl)c1	15	12%	7	-6%	-8%	-10%
CN(C)c1ccc(C2=NOC(CN3C(=O)c4ccccc4S3(=O)=O)C2)cc1 (stereo unspecified)	71*	-38%	55*	-24%	-8%[46.1 µM]	-16%
O=C(Nc1ccccc1)c1ccc(NCC2CCCO2)c([N+](=O)[O-])c1 (stereo unspecified)	100*	3%	68*	22%	3%	20%
Cc1cccc(OCC(=O)NNc2c3ccccc3nc3ccccc23)c1	15	1µM*	1	?	?	?
COc1ccc(OC)c(C(=O)Cn2nnc3ccccc3c2=O)c1	-5	-19%	-3	18%	13%	14%
Cc1cc(C)nc(SCC(=O)c2cc3ccccc3oc2=O)n1	-2	-17%	8	13%	17%[46.1 µM]	3%
CC(C)(C)c1ccc(C(=O)NC(Cc2c[nH]c3ccccc23)C(=O)OCC(=O)c2ccccc2)cc1 (stereo unspecified)	/	/	/	?	/	24%
Cc1nc(NC(=O)c2cc3c(s2)CCCCC3)sc1C(=O)N(C)C	102*	11µM*	21*	-23%	17%	58%
O=C(Nc1ccc2c(c1)CCCN2C(=O)c1ccccc1)c1ccccc1	54*	?	22*	?	?	-18%
C/C(=N\OCC(=O)Nc1ccccc1Br)c1cccs1	55*	?	28*	/	/	42%
CCCc1cc(C(=O)Nc2c(C)n(C)n(-c3ccccc3)c2=O)no1	22	5%	-4	/	/	-6%
